Screens (PubChem BioAssay)
This excerpt belongs to a sample that is enriched for hits.
CD40 NFkB inh = inhibitors of CD40-induced NF-kB signaling, primary screen, BL2 cells, luciferase reporter, single point; inhibition, % at 10 µM; 0.94% of 83,000 active; AID 1053188, 2014; CD40L-induced, 4 h;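 active means mean inhibition of at least 50% with a set share of replicates also reaching that level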;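 further: 0% = neutral control wells and 100% = IKK inhibitor VII at 50 µM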
* hit, by the source's call; i = inactive; [ ] = remark or other dose.

SMILES	CD40 NFkB inh
COc1ccc(C(=O)C23CC4CC(C2)CC(C(=O)c2ccc(OC)cc2)(C4)C3)cc1	9
Cc1cc(NCCN2CCOCC2)n2c(nc3ccccc32)c1C#N	3
C[C@@H]1CN([C@H](C)CO)C(=O)c2ccccc2-c2ccccc2CO[C@H]1CN(C)C(=O)Nc1ccc2c(c1)OCO2	-13[25 µM]
CCOC(=O)N(C)C[C@H]1OCc2ccccc2-c2c(n(C)c3ccccc23)C(=O)N([C@@H](C)CO)C[C@@H]1C	-4
C[C@@H]1CN(C)C(=O)c2ccccc2O[C@@H]1CN(C)C(=O)OC(C)(C)C	10
Cc1ccc(-c2cc(C(=O)NCc3ccco3)c3ccccc3n2)o1	-10
C[C@H]1CN([C@@H](C)CO)C(=O)c2c(c3ccccc3n2C)-c2ccccc2CO[C@H]1CN(C)S(=O)(=O)Cc1ccccc1	1
C/C=C/c1ccc([C@H]2[C@@H](CO)N(C(C)=O)[C@@H]2CNC(=O)NCCC)cc1	-7[25 µM]
Cc1ccc(C(=O)CCC(=O)Nc2ccc(C)cn2)cc1	9
C[C@@H]1CN([C@H](C)CO)C(=O)c2c(c3ccccc3n2C)-c2ccccc2CO[C@@H]1CN(C)C(=O)Nc1cccc(C(F)(F)F)c1	20[25 µM]
COc1ccccc1Nc1nc(NCc2ccco2)c2ccccc2n1	-21
CN1C[C@@H]2[C@H](c3ccccc31)[C@H](CO)N2C(=O)Nc1cccc(F)c1	11[25 µM]
O=C(NC1CC1)c1cc2ccccc2o1	-4
CC(=O)NCCc1ccc(C(=O)COC(=O)c2cccn2C)cc1	39
CO[C@H](C(=O)N(C)C[C@H]1OCc2ccccc2-c2c(n(C)c3ccccc23)C(=O)N([C@@H](C)CO)C[C@@H]1C)c1ccccc1	3[25 µM]
C[C@@H](C(=O)N(C)C[C@H]1OCc2ccccc2-c2ccccc2C(=O)N([C@@H](C)CO)C[C@@H]1C)c1ccccc1	0
O=C1NNC(=O)C1c1ccccc1	7
Cc1cc(NC(=O)c2ccc3c(c2)OCCO3)no1	79*
COc1ccc(C(=O)N2C[C@@H]3[C@H](c4ccccc42)[C@@H](CO)N3C(=O)c2cccc(F)c2)cc1	1
CC(C)NC(=O)N1CC[C@@H]2[C@H]1c1cc(Br)ccc1N(C)[C@H]2CO	16[25 µM]
COc1cccc(NC(=O)/C=C/c2ccc(Cl)cc2)c1	16[25 µM]
CO[C@@H]1CN(C)C(=O)c2cc(NC(=O)C3CCC3)ccc2OC[C@@H](C)N(Cc2ccc(F)cc2)C[C@@H]1C	5
CN1C(=O)CSc2ccc(NC(=O)N3CCc4ccccc43)cc21	-118
COc1ccc(-c2cnc3c(c2)C(=O)N([C@H](C)CO)C[C@@H](C)[C@@H](CN(C)C(=O)Nc2c(C)noc2C)O3)cc1	65*[25 µM]
CO[C@H]1CN(C)C(=O)c2ccc(NC(=O)Nc3cccc(Cl)c3)cc2OC[C@@H](C)N(C(=O)Nc2c(C)noc2C)C[C@@H]1C	-11
SMILES	CD40 NFkB inh
C[C@H](CO)N1C[C@H](C)[C@@H](CN(C)Cc2ccncc2)Oc2ccc(NS(=O)(=O)c3ccc(F)cc3)cc2CC1=O	0[25 µM]
O=C(NC[C@@H]1N[C@@H](CO)[C@H]1c1ccc(-c2ccccc2F)cc1)c1ccccc1	-11
O=C(Nc1ccccc1Cl)N1[C@@H]2CNc3ccccc3[C@@H]2[C@@H]1CO	6[25 µM]
COc1cccc2sc(N3CCN(C(=O)c4ccc([N+](=O)[O-])o4)CC3)nc12	76*
C[C@@H]1CCCCO[C@H](CN(C)C(=O)NC2CCCCC2)[C@@H](C)CN([C@H](C)CO)C(=O)c2cc(N(C)C)ccc2O1	-8[25 µM]
COCCNC(=O)c1ccc(Cl)c(Cl)c1	7
C[C@@H](NC(=O)C[C@H]1CC[C@@H]2[C@H](COC[C@H](O)CN2C(=O)Nc2cccc(Cl)c2)O1)c1ccccc1	-3[25 µM]
CNC[C@@H]1Oc2c(NC(=O)NC(C)C)cccc2C(=O)N(C)C[C@@H]1C	7
c1coc(-c2nnc(-c3ccc4c(c3)OCO4)o2)c1	-46
COc1ccc(N=C2NN=C(c3ccc4c(c3)OCCO4)CS2)cc1	-11
COc1ccc(C(=O)NCCN(C)C)c2nc3ccccc3cc12	i
Fc1ccc(-c2nnc(NC3=NCCCCC3)o2)cc1	74*
CC(=O)Nc1ccc2oc(-c3ccccc3)nc2c1	-2
CCOc1cc(/C=C(/C#N)C(N)=O)cc(CSc2ccccc2)c1O	-10[25 µM]
O=C(CN1C(=O)c2cccc([N+](=O)[O-])c2C1=O)OCC(=O)N1CCCCC1	61*
COC1=CC(=O)c2c(ccc3ncnc(N)c23)C1=O	103*
Cc1ccc(S(=O)(=O)CCC(=O)N(CCCN2CCOCC2)c2nc3ccccc3s2)cc1	96*
CCCC(=O)Nc1ccc(Br)c(Cl)c1	9
Cn1c(SC/C=C/c2ccccc2)nnc1-c1cccnc1	5
CCCCC(=O)Nc1ccc(Cl)cc1F	-11
COc1ccc(CN2CC3(CN(S(=O)(=O)c4ccc(C)cc4)C3)c3c([nH]c4cc(OC)ccc34)[C@H]2CO)cc1	55*[25 µM]
C[C@@H]1CN([C@H](C)CO)C(=O)c2cc(NS(=O)(=O)c3cccs3)ccc2O[C@@H](C)CCCCO[C@H]1CN(C)Cc1ccc(Cl)c(Cl)c1	56*[25 µM]
